From PubChem BioAssay (NCI)
About 79,000 compounds went through this panel and 15% of them were active in at least one assay; those are over-represented in the sample as a whole. Unmarked numbers belong to inactive results. Active and inactive are the calls of the source. Cut-off read from the data, not from the text of the source: active = growth inhibition above about 70%; inactive = the rest.

How the values were obtained:
[1] = NCI Yeast Anticancer Drug Screen. Data for the rad50 strain (AID 155);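 note: 0% = growth of vehicle-only cultures of the same strain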; conditions: S. cerevisiae rad50 strain growth inhibition; at 50.0 µM; hits give high values
How it was run: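 DNA repair mutant yeast, compound exposure, growth read-out; inhibition is taken relative to vehicle.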

[2] = NCI Yeast Anticancer Drug Screen. Data for the mec2-1 strain (AID 157); conditions: S. cerevisiae mec2-1 strain, at 50.0 µM, hits give high values
How it was run: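 Mutant yeast (mec2-1) grown with compound; growth inhibition relative to vehicle control reported.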

[3] = NCI Yeast Anticancer Drug Screen. Data for the sgs1 mgt1 strain (AID 161);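 note: 0% = growth of cultures given vehicle only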; conditions: S. cerevisiae sgs1 mgt1 strain, at 50.0 µM, hits give high values
How it was run: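 Growth of a repair-deficient yeast mutant was monitored after compound treatment and expressed as inhibition relative to vehicle-treated cultures.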

[4] = NCI Yeast Anticancer Drug Screen. Data for the cln2 rad14 strain (AID 165);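 note: 0% = growth equal to vehicle treated cultures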; conditions: S. cerevisiae cln2 rad14 strain, at 50.0 µM, hits give high values
How it was run: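 Readout is yeast growth inhibition versus vehicle-treated controls, using a strain with cln2 and rad14 alterations exposed to compound.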

[5] = NCI Yeast Anticancer Drug Screen. Data for the bub3 strain (AID 167); conditions: S. cerevisiae bub3 mutant strain, at 50.0 µM, hits give high values
How it was run: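 In this screen, a yeast mutant lacking normal mitotic checkpoint function is challenged with compound. Relative growth versus vehicle gives the inhibition value.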

[6] = NCI Yeast Anticancer Drug Screen. Data for the mlh1 rad18 strain (AID 175); conditions: S. cerevisiae mlh1 rad18 strain growth inhibition; at 50.0 µM; hits give high values
How it was run: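 Genetically defined yeast (DNA repair-deficient) exposed to compounds; growth inhibition determined relative to vehicle.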

Compound	growth inhibition [1]	growth inhibition [2]	growth inhibition [3]	growth inhibition [4]	growth inhibition [5]	growth inhibition [6]
O=c1[nH]cc(F)c(=S)[nH]1	-9.85%	-16.5%	-5.9%	-16.4%	6.2%	-23.9%
CCOC(=O)C1(C)Sc2ccccc2N=C1c1ccccc1 (configuration not stated)	25.9%	48.5%	45.5%	7.35%	26.1%	17.6%
O=C(CNC(=O)C(CCC(=O)OCc1ccccc1)NC(=O)OCc1ccccc1)NCC(=O)Oc1ccc([N+](=O)[O-])cc1 (configuration not stated)	25.1%	13.6%	10.3%	9.3%	4%	18.1%
COc1ccc2nc3cc(Cl)ccc3c(NCCC3CCCN4CCCCC34)c2c1 (configuration not stated)	33%	26.4%	14.6%	21.6%	12.4%	33%
CC(C)C(=O)OC1(Cc2cccc[n+]2C)CCCCC1	8.8%	9.6%	22.6%	27.4%	12.9%	1.45%
C=CC(C)Cc1ccccc1 (configuration not stated)	2%	1.05%	7.85%	24.1%	31.5%	25.2%
CCOC(SCC)C(O)C(O)C(O)C(O)CO (configuration not stated)	-1.9%	-4.2%	20.4%	-14.7%	-7.8%	-21.6%
CC(=O)Nc1cc(C(C)=O)ccc1C(C)=O	-5.8%	-6.2%	6%	2.35%	-0.5%	12.7%
CC(=O)Nc1ccc(/C=C/c2csnn2)cc1	-7.8%	7.7%	11.9%	8.7%	-4.45%	-3.2%
O=C1OC(c2ccccc2)=CC1(Cc1ccccc1)Cc1ccccc1	0.2%	-25.4%	4.35%	-35.2%	2.6%	-5.15%
CC1(C)OCC2OC(O)C(OS(=O)(=O)c3ccc([N+](=O)[O-])cc3)C2O1 (configuration not stated)	-5.5%	-2.55%	-0.5%	-33%	-10.9%	-30.3%
O=C(O)C(O)(C1CCCCC1)C1CCC2CCC3CCCC1C32 (configuration not stated)	5.4%	9.4%	20.1%	12.7%	-11.2%	14.8%
CCN(CC)CC(O)CN1CCCc2ccccc21 (configuration not stated)	-9.4%	1.5%	0.6%	-5.4%	7.85%	-13.4%
CCCCn1cnc2c(SCc3ccc(Cl)cc3Cl)nc(N)nc21	1.15%	25.2%	7.35%	21.2%	15.3%	-8.2%
CC(=O)OC1C(COS(=O)(=O)c2ccc(C)cc2)OCOC(COS(=O)(=O)c2ccc(C)cc2)C1OC(C)=O (configuration not stated)	0.2%	4.4%	-0.55%	-26.2%	-0.7%	18.4%
O=C(/C=N\O)c1ccccc1[N+](=O)[O-]	-5.6%	-4.85%	7.6%	-37.5%	-1.35%	-19.1%
CC1=C(/C=C/C(C)=C\c2cc(C)cc(=O)o2)C(C)(C)CCC1	23.1%	-1.5%	8.7%	-26.6%	5.75%	16.9%
Clc1ccc(-c2ncc(-c3ccccc3)o2)cc1	20.8%	-13.7%	-6.75%	4.2%	33.6%	-9.9%
Nc1ccnc(=O)[nH]1	-3.5%	-11.7%	-18.8%	-20.8%	3.3%	-36.8%
N#CC1=C(O)/C(=C\C=C\c2ccccc2)N(C(=O)c2ccccc2)C1=N	12.2%	-7.6%	-6.2%	10.2%	-6.85%	19.1%
CCOC(=O)C1=C(Nc2ccc(Cl)cc2Cl)OCC1=O	-12.3%	-5.85%	-0.35%	-13.9%	-58.5%	10.2%

Compound	growth inhibition [1]	growth inhibition [2]	growth inhibition [3]	growth inhibition [4]	growth inhibition [5]	growth inhibition [6]
C/C(=C\C(C)(C)c1ccccc1)c1ccccc1	-14.9%	-31.6%	-3.75%	-8.35%	9.2%	-25.1%
CC(=O)CC1CCC(CC(C)=O)CC1 (configuration not stated)	13.1%	7.2%	-13.3%	-66.3%	-4.1%	-23.5%
N#CCCP(=O)(O)CO	-6.5%	-13.3%	1.1%	0.1%	3.9%	-26.7%
C=CCc1cc2c(cc1COC(C)=O)OCO2	-35.7%	-17.9%	-15.4%	-36.5%	-10.6%	-28%
Cc1ccc[n+]([O-])c1Cl	1.55%	14.2%	-8.55%	-34.2%	11.2%	4.2%
N=[N+]=CC(=O)OCC(N)C(=O)O (configuration not stated)	78.7% (active)	82.2% (active)	80.2% (active)	54.6%	13.2%	73.9% (active)
CONCC(=O)c1ccc(SC)cc1	-18.4%	0.6%	-13.8%	-21.8%	-9.7%	0%
O=C(O)CC1OCC=C2C[N+]3([O-])CCC45c6ccccc6NC4C1C2CC53 (configuration not stated)	-1.5%	19.7%	-16.1%	-31.9%	-35.4%	10.6%
NCC(c1ccccc1)C1CCCCC1 (configuration not stated)	13.2%	-2.35%	5.05%	-7.5%	-3.9%	15%
CC(=O)/C=C(\O)c1c(C)[nH]c2ccccc12	-16%	9%	-3.95%	-41.4%	-11.9%	-5.95%
COC(=O)c1cc2cc3ccccc3cc2cc1C(=O)OC	1.7%	14.4%	11.8%	-13.4%	-26.1%	-8.8%
CNC(=O)Nc1ccc(Cl)cc1C(=O)O	-26.2%	2.45%	-15.7%	-72.2%	-13.7%	-7.45%
Cc1cc(C(C)(C)C)nc(C(C)(C)C)c1	13.1%	6.4%	15.2%	-60.6%	0.8%	-4.85%
CC1NC(=O)C2Cc3ccc(O)c(c3)Oc3cccc(c3)C(O)C(C(=O)N2C)N(C)C(=O)C(C)NC(=O)C(Cc2ccc(O)c(O)c2)N(C)C(=O)C(C)NC1=O (configuration not stated)	6.75%	-19.3%	6.6%	6.15%	10.7%	6.55%
Cc1[nH]n(C2=NCCN2)c(=O)c1Cc1ccccc1	4.6%	-6.95%	-24.2%	-26.3%	-10.6%	-61.6%
COc1ccc(NC(C)=O)cc1C1CCC(=O)N1 (configuration not stated)	12.2%	7.25%	-1.65%	10.1%	-19%	-23.6%
O=C(NC1(C(=O)O)CCCC1)C(F)(F)F	-13.8%	14.7%	-14.2%	-25.3%	2.45%	-8.25%
CCCCSCC(N)C(=O)OC (configuration not stated)	19.1%	-11.2%	4%	-65.5%	3.75%	2.8%
CCCCCCC(Br)CCCC (configuration not stated)	15.6%	-8.85%	14%	-15.2%	-7.75%	-4.9%
O=C(/C=C/c1ccc2c(c1)OCO2)c1cccc2ccccc12	-4.4%	-14.6%	-17.4%	4.05%	-3%	5%
O=C(O)/C=C/C(=O)Nc1ncn[nH]1	-3.55%	-24.7%	-22.9%	3.2%	-34.9%	-5.4%
